# RAD54 inh: inhibitors of human RAD54 branch migration, primary screen, biochemical, fluorescence, single point. DNA repair and recombination protein RAD54-like (Homo sapiens), Q92698. RAD54 Holliday junction branch migration, FAM/BHQ fluorescence. inhibition, % at 10.4 µM. 0.14% of 360,000 active. AID 602329, 2012;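 active means mean normalized replicate activity at least 40 and at least half of replicates scoring 40 or more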;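 further: 0% = median of neutral control wells and 100% = median of positive control wells; inhibitors cause a drop in the FAM fluorescence signal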
# UBC13 inh: UBC13 polyubiquitin chain formation inhibitors, primary screen, biochemical, TR-FRET, uHTS. Ubiquitin-conjugating enzyme E2 N (Homo sapiens), P61088. inhibition, % at 20 µM. 0.47% of 330,000 active. AID 485273, 2010; in the data active means inhibition above about 45%, passing the limit was not always enough
# DNA FID counter: compounds displacing fluorescent DNA intercalator, primary screen, artefact control for HCV NS3 helicase inhibitor project, biochemical, FID fluorescence. inhibition, % at 7.9 µM. AID 1845, 2009. 0.17% of 290,000 active. DNA fluorescent intercalator displacement; in the data active means inhibition above about 37%;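 further: 0% = vehicle and 100% = reference compound; higher means more ethidium bromide displaced from hairpin DNA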
# beta cell repl: inducers of MIN6 beta-cell proliferation, primary screen, ATP luminescence, uHTS; MIN6 cells proliferation, ATPlite luminescence, 48 h; cells starved in 0.2% serum; 100% = growth in 10% serum; proliferation, % at 10 µM; 0.29% of 330,000 active;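 active means compounds whose signal lies at least 3.5 SD above the mean of all wells on their plate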;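 further: 0% = DMSO-treated cells in low-serum medium and 100% = 10% serum control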
# PREPL inhibitor: PREPL enzyme inhibitors, primary screen, biochemical, fluorescence polarization | AID 2751, 2010 | inhibition, % at 5.96 µM | recombinant PREPL, fluorescence polarization activity-based probe | 0.68% of 320,000 active; in the data active means inhibition above about 43%;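 further: 0% = enzyme with DMSO and 100% = wells lacking enzyme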
# Target sequence (Q4J6C6 whole entry, looked up): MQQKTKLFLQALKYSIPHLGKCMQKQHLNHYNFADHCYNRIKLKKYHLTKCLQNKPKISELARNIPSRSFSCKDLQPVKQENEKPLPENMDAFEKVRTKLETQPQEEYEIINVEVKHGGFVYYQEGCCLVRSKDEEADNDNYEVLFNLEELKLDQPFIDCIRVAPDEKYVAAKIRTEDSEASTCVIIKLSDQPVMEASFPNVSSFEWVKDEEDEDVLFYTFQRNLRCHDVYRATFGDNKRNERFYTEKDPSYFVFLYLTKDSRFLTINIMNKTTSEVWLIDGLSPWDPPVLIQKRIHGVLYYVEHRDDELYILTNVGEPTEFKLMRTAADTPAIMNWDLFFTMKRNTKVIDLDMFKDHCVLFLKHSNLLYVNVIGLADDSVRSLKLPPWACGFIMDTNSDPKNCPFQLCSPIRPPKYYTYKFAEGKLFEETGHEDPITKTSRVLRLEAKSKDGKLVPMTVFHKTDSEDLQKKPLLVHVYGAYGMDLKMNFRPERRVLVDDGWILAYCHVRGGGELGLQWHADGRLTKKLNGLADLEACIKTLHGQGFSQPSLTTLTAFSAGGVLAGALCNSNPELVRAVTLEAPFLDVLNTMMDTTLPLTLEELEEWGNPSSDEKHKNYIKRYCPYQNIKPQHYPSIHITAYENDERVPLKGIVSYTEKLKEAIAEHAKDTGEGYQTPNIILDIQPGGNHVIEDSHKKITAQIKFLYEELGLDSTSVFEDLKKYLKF
# RAD52 inh: RAD52 DNA annealing inhibitors, primary screen, biochemical, FRET, single point, set 2 | DNA repair protein RAD52 homolog (Homo sapiens), P43351 | recombinant RAD52 DNA annealing, FRET fluorescence | inhibition, % at 18.7 µM | 0.46% of 360,000 active;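 active means every replicate showing at least 50% inhibition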
# Numbers without * were called inactive; . = not tested or not shown. Compounds with a hit are over-represented: about 1.3% of the library has one in this group of screens.
SMILES,RAD54 inh,UBC13 inh,DNA FID counter,beta cell repl,PREPL inhibitor,RAD52 inh
C=CCOc1ccc(CN(C)CC(=O)Nc2ccc3c(c2)CCC3)cc1,.,-3,37*,-6,-26,16
CN(C)CC#Cc1ccc([C@@H]2[C@H]3CN(C(=O)CN(C)C)CCCCN3[C@H]2CO)cc1,-10,.,.,.,.,62*
COc1cc(C2CC(=O)Nc3ccccc3S2)cc(OC)c1OC (stereo not given),-1,8,89*,-1,10,-3
COCC(=O)Nc1ccc2c(c1)[C@H]1C[C@H](CC(=O)N3CCN(C)CC3)O[C@H](CO)[C@H]1O2,-4,.,.,.,.,.
COC1CCCN(Cc2nc(Cc3ccccc3F)no2)C1 (stereo not given),3,-16,-4,-4,17,-9
CNc1ncc(C(=O)c2ccc(F)cc2)s1,.,-4,2,10*,-10,-11
CCOC(=O)c1cc2c(=Cc3ccc(N(C)C)cc3)c3ccccc3n2[n+]1C,.,.,.,.,.,56*
CCC(C)c1ccc(OCC(=O)NNC(=O)C2CCCCC2)cc1 (stereo not given),0,-9,-33,-4,7,-17
COc1ccc(CN(C)CC(=O)c2c(N)n(Cc3ccccc3)c(=O)n(C)c2=O)c(OC)c1,3,-4,30,-2,47*,.
C#CCOCCOCCOCCNc1nc(N2CCN(C(=O)[C@H](CCCCN)n3cc(CCCC)nn3)CC2)nc(N2CCN(C(=O)[C@H](Cc3ccc(O)cc3)n3cc(CCO)nn3)CC2)n1,-17,90*,13,-1,-26,.
CCCNC(=O)N1C[C@@H](O)COC[C@@H]2O[C@H](CC(=O)N3CCC(Cc4ccccc4)CC3)CC[C@H]21,1,.,.,.,.,-12
CN(C)CCCN1C(=O)c2cccc3c([N+](=O)[O-])ccc(c23)C1=O,.,.,41*,.,28,.
O=C(NCC[C@H]1CC[C@@H](NC(=O)c2ccccc2F)[C@@H](CO)O1)c1cnccn1,4,.,.,.,.,-13
CC(C)CC#Cc1ccc([C@@H]2[C@H](CO)N3CCCCN(C(=O)c4ccc5c(c4)OCO5)C[C@@H]23)cc1,-6,.,.,.,.,58*
OCCN1CCN(c2nc(-c3ccccc3)nc3c2oc2ccccc23)CC1,35,4,43*,-6,-6,.
CCCC(=O)Nc1ccc2c(c1)C(=O)N(C)[C@H]1CC[C@@H](CC(=O)NCCCN(C)C)O[C@H]1CO2,4,.,.,.,.,2
O=C(C[n+]1cc(-c2ccc(Cl)cc2)n2c1CCC2)N1c2ccccc2Sc2ccccc21,14,8,20,-6,4,.
CCCC#Cc1cnc2c(c1)C(=O)N([C@@H](C)CO)C[C@@H](C)[C@@H](CN(C)S(=O)(=O)c1ccccc1)O2,-3,.,.,.,.,12
Cc1ccc(SCc2nc3ccccc3n2CC(=O)Nc2ccccc2)cc1,-22,8,-9,-2,53*,.
COc1ccc2c3c(n(C)c2c1)[C@@H](CO)NCC31CCN(S(=O)(=O)c2cccc(C)c2)CC1,.,.,.,.,.,54*
COc1cc(/C=C(\C#N)c2nc3ccccc3[nH]2)ccc1OC(=O)c1ccco1,.,-24,-10,0,80*,-53
O=C(Cc1coc2cc3c(cc12)CCC3)NCC1(N2CCCCC2)CCCCC1,.,-3,13,-4,46*,-44
COc1cccc(-c2ccc([C@H]3[C@H](CO)N4C(=O)CN(C(=O)C5CC5)C[C@@H]34)cc2)c1,.,.,.,.,.,3
Cc1ccc(-c2ccc([C@@H]3[C@@H](CO)N4CCCCN(S(=O)(=O)c5cccc(C)c5)C[C@H]34)cc2)cc1,6,.,.,.,.,53*
CC1CN(c2ccc([N+](=O)[O-])c(NCCOc3ccc(Cl)cc3)c2)CC(C)N1 (stereo not given),15,22,32,-5,.,31
SMILES,RAD54 inh,UBC13 inh,DNA FID counter,beta cell repl,PREPL inhibitor,RAD52 inh
COc1cccc(NC(=O)Nc2ccc3c(c2)C(=O)N(C)C[C@@H](OC)[C@H](C)CN[C@H](C)CO3)c1,17,.,.,.,.,59*
CC(C)C#Cc1cnc2c(c1)C(=O)N([C@H](C)CO)C[C@@H](C)[C@H](CN(C)Cc1cncnc1)O2,-1,.,.,.,.,13
O=C(C[C@@H]1CC[C@@H](NC(=O)c2ccncc2)[C@@H](CO)O1)Nc1ccccc1,0,.,.,.,.,-4
COc1ccc(S(=O)(=O)Nc2ccc3c(c2)CC(=O)N([C@@H](C)CO)C[C@@H](C)[C@H](CN(C)Cc2ccc(-c4ccccc4)cc2)O3)cc1,-14,.,.,.,.,-7
C[C@@H]1CCCCO[C@H](CN(C)CC2CC2)[C@H](C)CN([C@@H](C)CO)C(=O)c2cc(NC(=O)Nc3ccc4c(c3)OCO4)ccc2O1,10,.,.,.,.,55*
COc1ccc2c3c(n(C)c2c1)[C@@H](CO)NCC31CCN(Cc2cc(-c3ccccc3)on2)CC1,.,.,.,.,.,59*
C[C@@H]1CN([C@H](C)CO)C(=O)c2c(c3ccccc3n2C)-c2ccccc2CO[C@@H]1CN(C)C(=O)[C@H](Cc1ccccc1)N(C)C,1,.,.,.,.,51*
C[C@H](CO)N1C[C@H](C)[C@@H](CN(C)Cc2ccc(Oc3ccccc3)cc2)Oc2ccc(NC(=O)CCCN(C)C)cc2CC1=O,15,.,.,.,.,57*
COc1cc(-c2cc(C(=O)Nc3ccc(S(=O)(=O)Nc4ncccn4)cc3)c3ccccc3n2)cc(OC)c1OC,.,28,-3,-3,-7,-9
COc1ccc(S(=O)(=O)N(C)C[C@@H]2Oc3ccc(NC(=O)Nc4ccccc4)cc3CC(=O)N([C@@H](C)CO)C[C@@H]2C)cc1,72*,.,.,.,.,0
Cc1ccc(S(=O)(=O)c2cc3ccccc3oc2=Nc2ccc3c(c2)OCCO3)cc1,5,-10,-1,0.0*,0,.
CO[C@H]1CN(C)C(=O)c2cc(NC(=O)Nc3ccc(Cl)c(Cl)c3)ccc2OC[C@@H](C)NC[C@H]1C,31,.,.,.,.,52*
O=C(Nc1ccccc1)N[C@H]1CC[C@@H](CCn2cc(-c3ccccc3F)nn2)O[C@H]1CO,.,.,.,.,.,-4
COc1ccccc1C(=O)Nc1ccc2c(C)cc(=O)oc2c1,-12,4,-18,-2,13,-12
CCOc1ccc(CCN2C(=O)C(=O)N([C@@H](CC(C)C)CN3CCC[C@H]3CN3C(=O)C(=O)NC[C@@H]3Cc3ccccc3)C[C@@H]2Cc2ccccc2)cc1,.,.,.,.,.,-6
COc1ccc(-c2cnc3c(c2)C(=O)N([C@@H](C)CO)C[C@H](C)[C@@H](CN(C)Cc2ccc(C(=O)O)cc2)O3)cc1,7,.,.,.,.,-2
O=C(NCC[C@H]1CC[C@H](NC(=O)c2cccnc2)[C@H](CO)O1)Nc1ccc(F)cc1,-9,.,.,.,.,50*
CS(=O)(=O)CC(=O)Nc1ccc2nc3n(c(=O)c2c1)CCCCC3,8,-6,4,1,-4,-5

# Source: PubChem BioAssay
